Bioassay records (PubChem)
T cruzi growth-1 = T. cruzi intracellular proliferation inhibitors, primary screen, cell-based, beta-gal Tulahuen parasites, NIH3T3 host, luminescence. AID 624255, 2012. inhibition, % at 8.34 µM. 77,000 compounds, 5.9% hits. T. cruzi beta-gal in NIH3T3, GalScreen luminescence, 90 h;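 active = mean inhibition above about 93%, with at least 55% of replicates each passing it, limit read from the data, passing the limit was not always enough; inconclusive = only one of those two conditions holds; inactive = neither condition holds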
Pf Dd2 inh = P. falciparum Dd2 growth inhibitors, primary screen, SYBR Green fluorescence, single dose replicates. 72 h; stronger effect = lower value. activity change, % at 10 µM. 94,000 compounds, 2.3% hits. AID 1159554, 2015; in the data active = activity change below about -80%; inconclusive = no clear call, values can overlap the other calls
C diff growth = C. difficile growth inhibitors, primary screen, HTS. Clostridium difficile clinical isolate growth, OD600, 24 h; stronger effect = lower value. growth activity, negative = inhibition, % at 16 µg/mL (by protocol). 86,000 compounds, 0.25% hits. AID 1259249, 2017;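 active = mean growth activity at or below -80% and every replicate also at or below -80%; inconclusive = mean at or below -80% but some replicate above -80%; inactive = mean growth activity above -80%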;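 also: 0% = DMSO wells and -100% = levofloxacin 16 µg/mL wells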
T cruzi growth-2 = T. cruzi intracellular proliferation inhibitors, confirmation, cell-based, NIH3T3 host, beta-gal parasite, luminescence, cherry-pick; shares compounds with T cruzi growth-1; 5,600 compounds, 72% hits; T. cruzi beta-gal in NIH3T3, GalScreen luminescence, 90 h; inhibition, % at 8.35 µM;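 active = mean replicate inhibition above about 95% and at least 55% of replicates individually reaching it, limit read from the data; inconclusive = only one of the two criteria is met; inactive = neither criterion is met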
T cruzi growth-3 = inhibitors of intracellular T. cruzi replication, confirmation, NIH3T3 host cells, beta-gal parasites, cherry-pick, set 2; shares compounds with T cruzi growth-1; T. cruzi beta-gal in NIH3T3, GalScreen luminescence, 90 h; inhibition, % at 2.09 µM; 5,600 compounds, 21% hits; AID 651740, 2012;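 active = mean inhibition above about 95%, with at least 55% of replicates also reaching it, limit read from the data; inconclusive = meets just one of the two conditions; inactive = meets neither condition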;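 also: plate controls were neutral control median for no effect and positive control median for full effect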
3T3 cytotox = cytotoxicity in mouse NIH/3T3 fibroblasts, confirmation, cytotoxicity control for T. cruzi proliferation inhibitor project, cell-based, cherry-pick, single point; shares compounds with T cruzi growth-1; NIH/3T3 viability, CellTiter-Glo ATP luminescence, 90 h; cytotoxicity (signal decrease), % at 8.35 µM; 5,600 compounds, 14% hits; AID 651742, 2012;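 active = mean signal decrease across replicates above about 35% based on untreated-well scatter, with enough replicates individually passing, limit read from the data; inconclusive = no rule stated though some were filed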;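 also: 0% = median of neutral control wells and 100% = median of positive control wells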
NIH3T3 tox 2 = NIH/3T3 fibroblast cytotoxicity, confirmation, cytotoxicity control, cell-based, cherry-pick, single point, set 2 | shares compounds with T cruzi growth-1 | 5,600 compounds, 56% hits | NIH/3T3 viability, CellTiter-Glo ATP luminescence, 90 h | inhibition, % at 24.9 µM;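 active = mean loss of cell viability signal at or above a set limit, and enough replicates individually reaching it; inconclusive = meets only the mean limit or only the replicate share; inactive = meets neither condition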;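 also: 0% = median of neutral control wells and 100% = median of positive control wells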
An asterisk follows results filed as active. This is a sample that favours compounds with a hit; in the whole collection about 6.8% have one here.

What do the screens show for `C[C@H](CO)N1C[C@H](C)[C@@H](CN(C)Cc2ccncc2)OCCCC[C@H](C)Oc2ccc(NC(=O)Nc3ccc(C(F)(F)F)cc3)cc2C1=O`?
T cruzi growth-1: 101*; Pf Dd2 inh: -25; C diff growth: 14; T cruzi growth-2: 103*; T cruzi growth-3: 82; 3T3 cytotox: -29; NIH3T3 tox 2: 42*

How did C[C@H]1CN([C@@H](C)CO)C(=O)c2cc(NS(=O)(=O)c3cn(C)cn3)ccc2O[C@@H]1CN(C)Cc1ccc(C(=O)Nc2ccccc2N)cc1 do in these assays?
T cruzi growth-1: inconclusive; Pf Dd2 inh: 22; T cruzi growth-2: 65; T cruzi growth-3: 8; 3T3 cytotox: 6; NIH3T3 tox 2: -8

How did Cc1ccc(S(=O)(=O)Nc2cccc3c2O[C@H](CN(C)S(=O)(=O)c2cn(C)cn2)[C@@H](C)CN([C@@H](C)CO)C3=O)cc1 do in these assays?
T cruzi growth-1: -25; Pf Dd2 inh: 6; C diff growth: -1

How did COc1cccc(NC(=O)N(C)C[C@@H]2Oc3cc(C#Cc4ccncc4)ccc3S(=O)(=O)N([C@@H](C)CO)C[C@H]2C)c1 do in these assays?
T cruzi growth-1: -42; Pf Dd2 inh: -56; C diff growth: 1

How did CNC[C@@H]1OCCCC[C@@H](C)Oc2ccc(NC(=O)Nc3ccc(C(F)(F)F)cc3)cc2C(=O)N([C@@H](C)CO)C[C@H]1C do in these assays?
T cruzi growth-1: inconclusive; Pf Dd2 inh: -10; C diff growth: 13; T cruzi growth-2: 15; T cruzi growth-3: 12; 3T3 cytotox: 17; NIH3T3 tox 2: 1

What do the screens show for `Cc1ccc(S(=O)(=O)N(C)C[C@H]2Oc3ccc(NC(=O)Cc4ccccc4)cc3CC(=O)N([C@H](C)CO)C[C@@H]2C)cc1`?
T cruzi growth-1: 59; Pf Dd2 inh: -45; C diff growth: -8

Results for C[C@H]1CN([C@@H](C)CO)C(=O)c2c(c3ccccc3n2C)-c2ccccc2CO[C@@H]1CN(C)S(=O)(=O)c1ccc([N+](=O)[O-])cc1 ?
Pf Dd2 inh: -68; C diff growth: 0

Results for Cc1cccc(-c2ccc([C@H]3[C@H]4CN(C(=O)NC(C)C)CCCCN4[C@H]3CO)cc2)c1 ?
T cruzi growth-1: 99*; Pf Dd2 inh: 18; C diff growth: -7; T cruzi growth-2: 45; T cruzi growth-3: 8; 3T3 cytotox: 1; NIH3T3 tox 2: 12

How did CN(C)C(=O)c1cccc(-c2ccc([C@H]3[C@H](CO)N4CCCCN(CCC(F)(F)F)C[C@@H]34)cc2)c1 do in these assays?
T cruzi growth-1: 105*; Pf Dd2 inh: -20; C diff growth: 4; T cruzi growth-2: 109*; T cruzi growth-3: 86; 3T3 cytotox: 5; NIH3T3 tox 2: 25*

What do the screens show for `Cc1ccc(S(=O)(=O)N(C)C[C@H]2OCCCC[C@@H](C)Oc3ccc(NC(=O)Nc4ccccc4)cc3C(=O)N([C@H](C)CO)C[C@H]2C)cc1`?
T cruzi growth-1: 113*; Pf Dd2 inh: -87*; C diff growth: 1; T cruzi growth-2: 109*; T cruzi growth-3: 108*; 3T3 cytotox: -8; NIH3T3 tox 2: 7

How did C[C@H]1CCCCO[C@H](CN(C)C(=O)Nc2ccc3c(c2)OCO3)[C@@H](C)CN([C@@H](C)CO)C(=O)c2cc(NC(=O)Nc3ccc(C(F)(F)F)cc3)ccc2O1 do in these assays?
T cruzi growth-1: 79; Pf Dd2 inh: inconclusive; C diff growth: 5

Results for C[C@@H]1CCCCO[C@@H](CN(C)Cc2ccc(Cl)c(Cl)c2)[C@H](C)CN([C@@H](C)CO)C(=O)c2cc(NC(=O)Nc3ccc(F)cc3)ccc2O1 ?
T cruzi growth-1: 104*; Pf Dd2 inh: -53; T cruzi growth-2: 101*; T cruzi growth-3: 117*; 3T3 cytotox: 5; NIH3T3 tox 2: 18

What do the screens show for `CCCNC(=O)C[C@H]1C[C@H]2c3cc(NC(=O)Cc4ccncc4)ccc3O[C@H]2[C@H](CO)O1`?
T cruzi growth-1: -78; Pf Dd2 inh: 3; C diff growth: -1

How did CC(C)NC(=O)Nc1ccc2c(c1)C(=O)N([C@@H](C)CO)C[C@H](C)[C@@H](CN(C)S(=O)(=O)c1cccs1)OCCCC[C@H](C)O2 do in these assays?
C diff growth: 8

What do the screens show for `C[C@@H]1CN([C@@H](C)CO)C(=O)c2cc(NC(=O)Nc3cccc4ccccc34)ccc2O[C@H]1CN(C)C(=O)NC1CCCCC1`?
T cruzi growth-1: 57; Pf Dd2 inh: -12; C diff growth: -11

Results for Cc1noc(C)c1NC(=O)Nc1ccc2c(c1)C(=O)N([C@H](C)CO)C[C@H](C)[C@H](CN(C)C(=O)Nc1ccccc1)OCCCC[C@@H](C)O2 ?
T cruzi growth-1: -27; Pf Dd2 inh: 36; C diff growth: -7

What do the screens show for `N#C[C@@H]1[C@@H](c2ccc(C#Cc3ccccc3F)cc2)[C@@H](CO)N1C(=O)C1CCCCC1`?
T cruzi growth-1: 102*; Pf Dd2 inh: -28; C diff growth: 3; T cruzi growth-2: 109*; T cruzi growth-3: 70; 3T3 cytotox: -9; NIH3T3 tox 2: 80*

Results for C[C@H](NC(=O)N(C)C[C@H]1OCc2ccccc2-c2ccccc2C(=O)N([C@@H](C)CO)C[C@H]1C)c1ccccc1 ?
T cruzi growth-1: 92; Pf Dd2 inh: -13; C diff growth: -5

What do the screens show for `COCC(=O)N1CCCCN2[C@H](CO)[C@@H](c3ccc(-c4cccc(C)c4)cc3)[C@H]2C1`?
T cruzi growth-1: 78; Pf Dd2 inh: 21; C diff growth: -11

Results for COc1ccccc1NC(=O)Nc1ccc2c(c1)OC[C@@H](C)N(Cc1ccccc1C(=O)O)C[C@@H](C)[C@H](OC)CN(C)C2=O ?
T cruzi growth-1: -169; Pf Dd2 inh: -1

What do the screens show for `O=C(NCC[C@H]1CC[C@H](NS(=O)(=O)c2ccccc2)[C@@H](CO)O1)c1ccccc1F`?
T cruzi growth-1: 10; Pf Dd2 inh: 17; C diff growth: 5

What do the screens show for `COc1ccccc1CNC(=O)C[C@H]1C=C[C@@H](NC(C)=O)[C@@H](CO)O1`?
T cruzi growth-1: 9; Pf Dd2 inh: -4; C diff growth: 2

Results for COc1ccc(CN(C)C[C@H]2OCCCC[C@@H](C)Oc3ccc(NS(=O)(=O)c4ccccc4)cc3C(=O)N([C@H](C)CO)C[C@H]2C)cc1 ?
T cruzi growth-1: -18; Pf Dd2 inh: -55; C diff growth: 1

Results for COc1ccc(S(=O)(=O)N2C[C@@H](O)COC[C@@H]3O[C@H](CC(=O)NCc4ccc(Cl)c(Cl)c4)CC[C@H]32)cc1 ?
T cruzi growth-1: 143*; Pf Dd2 inh: -31; C diff growth: 13; T cruzi growth-2: 110*; T cruzi growth-3: 36; 3T3 cytotox: inconclusive; NIH3T3 tox 2: 33*

How did OC[C@@H]1[C@@H](c2ccc(C#CC3(O)CCCC3)cc2)[C@@H]2CN(Cc3cccnc3)CCCCN12 do in these assays?
T cruzi growth-1: 85; Pf Dd2 inh: -9; C diff growth: -5
